# Results: ChEMBL document CHEMBL3988442, “University of Dundee, Small-Polar-MMV Screening Library” (2021)
# About 13,000 (27%) of roughly 48,000 compounds showed an effect of 50% or more. Some of the results follow.
# Test system: Wolbachia pipientis
# Assay: Anti-Wolbachia Cell-Based Screen
# Assay type: functional
# Set-up: scale not given: in the data most compounds retested in dose-response had high values
# Settings: 5 µM
row,Compound,Percent Effect
1,Cc1ccc(-n2ncc(C(=O)N3CCCC3c3cnn(C)c3)c2C)cc1 (stereo not given),102.1%
2,O=C1CC[C@@H](C(=O)N2CCC(Cn3cc(C4CCCCC4)nn3)CC2)N1,-19.31%
3,Cc1nc(CN2C[C@@H]3CN(C(=O)C4(C#N)CC4)C[C@@H]3C2=O)cs1.O=C(O)C(F)(F)F,-7.986%
4,Cc1csc(N2CCCN(Cc3ccn(C)c(=O)c3)CC2)n1,2.494%
5,O=C(O)c1ccccc1-c1c(-c2ccccc2)ncn1CC1CCCO1 (stereo not given),-2.227%
6,COCCOC1CCN(C(=O)NCc2cc(C)oc2C)CC1,6.618%
7,C=C(C)CN(c1cn[nH]c1)S(=O)(=O)c1cccc(C#N)c1,-12.41%
8,Cc1ccccc1OCCN(C)Cc1noc(CC(C)C)n1,-23.34%
9,Nc1nccnc1C(=O)N(Cc1ccccc1O)CC1CCCO1 (stereo not given),-11.08%
10,Cc1cc(N2CCCN(C(=O)Cc3csc(C)n3)CC2)ccn1,-22.63%
11,CC(C)N1CCC[C@H]1C(=O)NCC1CCN(c2cnn(C)c(=O)c2)CC1,-21.78%
12,CCCc1nnc(N2CCN(Cc3ccccc3OC)CC2)o1,96.58%
13,Cc1ncc(CNC(=O)CCc2c(C)noc2C)c(C2CCCN2C)n1 (stereo not given),116.8%
14,Cc1ccc(F)cc1C(=O)N1CCOCC12CCCC2,111.7%
15,CN(C)c1ncccc1C(=O)N1CCCC1Cn1cccn1 (stereo not given),111.6%
16,COCc1nc(Cn2c(C)cc(C(F)(F)F)cc2=O)no1,116.4%
17,CC(C)N(CC1CCCN(Cc2ccon2)C1)C(=O)OC(C)(C)C (stereo not given),-0.3893%
18,Cc1ccc(S(=O)(=O)NCc2[nH]ncc2Br)cc1C,-4.089%
19,O[C@H]1CC[C@@H](Cc2cc(-c3ccccn3)on2)O[C@@H]1CNCC1CC1,8.949%
20,Cc1nc(-c2ccsc2)ccc1C(=O)N1CCn2c(C)nnc2C1,-2.134%
21,Cc1cc(C)n(C2CCCN(C(=O)c3c(C)noc3C)C2)n1 (stereo not given),-7.23%
22,O=C(O)C(F)(F)F.O=C([C@H]1COC[C@H]2CN(c3ncc(F)cn3)C[C@H]21)N1CCOCC1,-8.043%

row,Compound,Percent Effect
1,COc1ccc(CN(Cc2cn(C)nc2C)CC2CCCO2)c(OC)c1 (stereo not given),138%
2,CN(CCc1ccccc1)C(=O)c1cccnc1OCC(F)(F)F,147.6%
3,CCC(NCc1nccn1C)c1nc(C(F)(F)F)cs1 (stereo not given),20.15%
4,O=C(Cc1ccccn1)N1CCC2(CC1)CN(c1ccccn1)CCO2,1.035%
5,CC(C)c1nn(C)c(N(C)C)c1CNCc1ccccc1CN(C)C,-8.36%
6,CC(C)c1nc(CNc2nccc(CCC(F)(F)F)n2)cs1,-5.11%
7,Cc1nc(CN2CCC(Oc3ccc(F)cc3C)(C(=O)O)CC2)co1,-0.386%
8,Cc1nc(CN2CCCC(NCC(=O)Nc3cccnc3)C2)no1 (stereo not given),-1.962%
9,O=C(CCOc1ccccc1F)N1CCCC1Cn1cccn1 (stereo not given),123.4%
10,O=S(=O)(Nc1ccccn1)c1cc(Cl)cc2c1OCC2,-2.666%
11,O=C(NC1CCCCC1)N1CCC(n2cc(-c3ccccn3)nn2)CC1,-3.255%
12,Cc1cc(C(=O)OCC2CCCN2C(N)=O)c(C)o1 (stereo not given),-25.43%
13,OC(COc1ccc2c(c1)OCO2)CN1CC(n2cccn2)C1 (stereo not given),-5.514%
14,CSc1ccc(-c2nc(CN3CCC(NC(C)=O)CC3)c(C)o2)cc1,26.44%
15,Fc1ccc(CN2CC[C@H]3O[C@@H](COCc4cccnc4)CC[C@H]32)cc1.O=C(O)C(F)(F)F.O=C(O)C(F)(F)F,0.3958%
16,COc1cccc2c1N(S(=O)(=O)c1cc(C(=O)O)cs1)CCC2,-3.989%
17,CCCn1[nH]cc/c1=N\C(=O)CN1CCc2cnc(CC)nc2C1,1.642%
18,Cc1ccc(CN2CCn3c(COc4cccnc4)cnc3C2C)o1.O=C(O)C(F)(F)F.O=C(O)C(F)(F)F (stereo not given),105.5%
19,COc1ccccc1CC1CCCN(C(=O)c2n[nH]c3c2CCC3)C1 (stereo not given),-10.41%
20,CCc1nc(CN(C)C2CCN(Cc3cnc(C)cn3)C2)no1 (stereo not given),5.773%
21,O=S(=O)(CCCNC1CCc2ncnn2C1)c1ccccc1 (stereo not given),113.7%
22,Cn1cc(-c2c(C#N)c(N)nc3c2CCc2[nH]ccc2-3)cn1,4.236%

row,Compound,Percent Effect
1,COC(=O)CN(C)C1CCc2ccccc21 (stereo not given),-6.999%
2,O=S(=O)(C1CC1)N1CCC2(COCc3cnc(-c4cccnc4)nc32)C1 (stereo not given),112.6%
3,Cc1cnc(N2CCn3c(CN4CCOCC4)nnc3C2)nc1.O=C(O)C(F)(F)F,-6.202%
4,CSC1(CNC(=O)N(C)Cc2sccc2C)CCOCC1,7.6%
5,Cc1ccc(CN2Cc3nnn(C)c3C(COCC(=O)N(C)C)C2)s1.O=C(O)C(F)(F)F (stereo not given),83.68%
6,CC(C)(C)C(Cn1cccn1)NC(=O)c1ccco1 (stereo not given),126.5%
7,CN1CC(C(=O)NCc2ccc(Br)cc2F)CC1=O (stereo not given),97.3%
8,Cc1cn2c(n1)CCC(NC(=O)c1cncnc1C)C2 (stereo not given),122.4%
9,CCN(Cc1ccc2c(c1)OCCO2)C(=O)NCc1nc(C)cs1,-0.008456%
10,COc1cc(OC)c2c(=O)oc(CC(O)CC(C)=O)cc2c1 (stereo not given),8.997%
11,COc1cc(N2CCN(Cc3ccsc3)C(CCO)C2)nc(N)n1 (stereo not given),10.71%
12,CNC(=O)[C@H]1C[C@@H]2CCN(CCc3ccccc3)C[C@@H]2O1.O=C(O)C(F)(F)F,-33.06%
13,O=C(CC1CN(Cc2ccccc2)CCO1)Nc1ccccc1F (stereo not given),-6.692%
14,CCCn1cc(-c2ccnc(NC3CCc4ccccc43)n2)c(C)n1 (stereo not given),-0.7424%
15,CCOc1ccc(CC(CNC(=O)c2occc2C)C(N)=O)cc1 (stereo not given),-2.596%
16,CCN(CC1CCOC1)C(=O)Nc1ccc(N2CCCC2)nc1 (stereo not given),-5.429%
17,Cc1ccc(CC(=O)N2CCC(c3nnc4n3CCC4)CC2)cc1,-4.36%
18,O=C(NCC1OCCc2cn(CC3CCOCC3)nc21)c1ccsc1.O=C(O)C(F)(F)F (stereo not given),-9.912%
19,OCC1CCCN1c1cc(NCCc2c[nH]c3ccccc23)ncn1 (stereo not given),7.134%
20,CCN1CCN(C(=O)C(C)N2CCN(Cc3nccn3C)CC2)CC1 (stereo not given),0.1033%
21,CCC(NC1CCCC1)c1ccc(S(C)(=O)=O)cc1 (stereo not given),102.8%
